About 830 (0.38%) of roughly 220,000 compounds were called active.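 How the source made its calls: active means activation, scaled between plate controls, above about 75% (limit read from the data); inactive means activation under that limit.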 Many of the other results were omitted from the sample, so actives are more common in it than they were.

For five compounds, viability rescue results are on record in PubChem BioAssay AID1377 (University of Pittsburgh Molecular Library Screening Center, 2008).

This assay in a line: rescue of L929 cells from zVAD death – primary screen (AID 1377).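 Further: 0% = zVAD with DMSO and 100% = DMSO alone without zVAD.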 The settings on record: L929 zVAD necroptosis rescue, ATP luminescence, 24 h; at 10 µM; with zVAD 60 µM; hits give high values.
Consider `COC(=O)N1C(c2ccccc2)C1c1ccccc1` (stereo not given), for which the viability rescue was 83.8% (active).

Take `CN1CCN(/N=C/c2c[nH]c3ccccc23)CC1`: the viability rescue was -0.46% (inactive).

For `COC(=O)C(c1ccccc1)N1CCCCCC1` (stereo not given), the viability rescue is 0.41% (inactive).

As for `CCCC[N+]1(C)C2CC(OC(=O)C(CO)c3ccccc3)CC1C1OC12` (stereo not given), the viability rescue was -0.33% (inactive).

Turning to `CC1C2Cn3c(nc4ccccc43)C1N(C)O2` (stereo not given), the viability rescue was 0.4% (inactive).
